Screening results from PubChem.
DT40 TDP1 CPT: DT40-hTDP1 cell growth loss with CPT; 12% of 420,000 active; chicken DT40 Tdp1-/-;hTDP1 cells + 20 nM CPT, ATP luminescence, 48 h; Potency, µM (highest dose often 46.2 µM), for the others: top-dose activity change, negative = growth inhibition, actives largely listed as inhibitors; further: potency means the concentration at half of the fitted maximal effect; nearly all actives have a fitted effect of over 55% in size
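Chicken DT40 Tdp1-/- cells stably complemented with human TDP1 were seeded at 400 cells/well in medium containing 20 nM camptothecin, exposed to pin-transferred compounds, and grown at 37 °C for at least 48 hr. Viability was read as ATP luminescence.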
TDP1 cell noCPT: qHTS for Inhibitors of human tyrosyl-DNA phosphodiesterase 1 (TDP1): qHTS in cells in absence of CPT; DT40 Tdp1-/- hTDP1 cells, no CPT, ATP luminescence, 48 h; Potency, µM (top dose mostly 46.2 µM), inactives show at the top dose activity change, negative = growth inhibition, hits mostly inhibitors; 15% of 420,000 active; further: potency means the concentration at half of the fitted maximal effect; nearly all actives have a fitted effect of over 55% in size
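Growth kinetics read by CellTiter-Glo luminescence after ≥48 hr at 37 °C. Cells: DT40 Tdp1-/- stably carrying human TDP1, 400 per well, compound exposure in the absence of CPT (DMSO vehicle).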
LDHA block: blocks human lactate dehydrogenase A | AID 1347041 | purified LDHA, NADH/diaphorase-resazurin fluorescence; stronger effect = lower value | activity change, % (values are at about 110 or 230 µM) | P00338 | 0.15% of 480,000 active; in the data active means activity change below about -30%; inconclusive means mostly about -25% to -30%;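 further: plate controls were DMSO wells for no effect and wells without enzyme for full effect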
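Enzyme activity of human lactate dehydrogenase 5 (2 nM; 0.06 mM NADH, 0.2 mM pyruvate, 5 min, RT) is measured via a resazurin/diaphorase fluorescence readout of residual NADH.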
IL1B secr inh: inflammasome signaling inhibition, IL-1 beta readout | THP-1 LPS/ATP IL-1B secretion, AlphaLISA, 16 h; stronger effect = lower value | activity change, % at 57.5 µM | 4.7% of 360,000 active | AID 743279; in the data active means activity change below about -50%; inconclusive means mostly about -30% to -49%
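THP-1 cells pretreated 1 hr with compounds (up to 57.5 uM final), then stimulated with LPS (250 ng/mL final) plus ATP (1.25 mM final); secreted IL-1B measured by AlphaLISA after 16 hr, decreased signal indicating inhibition.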
Gal4-VP16 FLuc: Gal4-VP16 reporter inhibition counter-screen. Drosophila S2 Gal4-VP16 UAS-luciferase, luminescence, 20 h. Potency, µM (doses to about 53.6 µM), for inactives: at the top dose activity, negative = inhibition, usual class: inhibitors. 3.5% of 310,000 active;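 further: Gal4-VP16 expression switched on by copper sulfate through the metallothionein promoter; potency means the concentration at half of the fitted maximal effect; nearly all actives have a fitted effect of over 50% in size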
RORgamma inh: ROR gamma (mouse) transcription inhibition | P51450 | 5.4% of 310,000 active | Drosophila S2 Gal4-RORgamma UAS-luciferase reporter, 20 h | Potency, µM (series often up to 53.6 µM), inactives show at the top dose activity change, negative = inhibition, hits mostly inhibitors; further: potency means the concentration at half of the fitted maximal effect; nearly all actives have a fitted effect of over 60% in size
Target sequence (P51450 whole entry, looked up, the tested form may be a part): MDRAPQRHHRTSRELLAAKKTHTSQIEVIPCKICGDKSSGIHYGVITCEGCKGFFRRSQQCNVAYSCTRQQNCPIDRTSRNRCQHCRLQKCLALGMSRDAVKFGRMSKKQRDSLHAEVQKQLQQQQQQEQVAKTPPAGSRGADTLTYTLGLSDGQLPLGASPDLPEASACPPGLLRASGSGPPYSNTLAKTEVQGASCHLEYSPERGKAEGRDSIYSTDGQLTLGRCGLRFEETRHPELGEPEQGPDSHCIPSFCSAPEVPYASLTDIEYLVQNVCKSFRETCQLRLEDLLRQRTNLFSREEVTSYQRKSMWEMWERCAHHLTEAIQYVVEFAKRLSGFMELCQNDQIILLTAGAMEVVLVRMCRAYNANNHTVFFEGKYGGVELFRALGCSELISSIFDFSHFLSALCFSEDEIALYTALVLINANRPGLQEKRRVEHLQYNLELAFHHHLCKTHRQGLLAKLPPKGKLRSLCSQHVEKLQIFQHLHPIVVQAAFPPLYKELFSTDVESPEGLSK
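Using a luciferase readout, inhibitors were identified by reduced reporter activity in Drosophila cells coexpressing a copper-inducible Gal4–ROR gamma fusion and UAS-driven Photinus luciferase, incubated 20 hr after 700 uM copper sulfate.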
* hit, by the source's call; i = inactive; u = inconclusive; x = no result given; [ ] = another dose, or the depositor's remark. Rows were chosen to be rich in hits. Some 18% of all compounds tested hit in one or more screens of this group. Unless noted, the call rests on the fitted dose curve; in most records, active means well fitted curve in the direction sought with a large enough effect; inconclusive means small, poorly fitted or top-dose-only effect, or another doubt; inactive means no such curve, though single readings can be large; an effect the other way counts as inactive or inconclusive. Unless noted, on the % scale 0 is the no-effect control and ±100 the full control effect.

SMILES	DT40 TDP1 CPT	TDP1 cell noCPT	LDHA block	IL1B secr inh	Gal4-VP16 FLuc	RORgamma inh
Cc1cccc(-c2nc(CN3CCCC(C(=O)NC4CCCCC4)C3)c(C)o2)c1 (stereo not given)	20.6µM*	20.6µM*	-4.8	-5.8	0.6%	-12.7%
COC(=O)C1=C(C)N(CC2CC2)C(=NCc2cccc(Cl)c2)N[C@H]1c1ccccc1	16.4µM*	u	-5.9	-61.7*	-11.3%	3.2%
CCCCC(=O)OC1=C(C(C)=O)N(Cc2ccccc2)S(=O)(=O)c2ccccc21	u	u	-4.5	x	x	x
CCC(CC)NC(=O)COc1ccc2ccc(=O)oc2c1	x	x	0.6	x	x	x
COC(=O)C1=C(C)N(Cc2ccccc2)C(=S)N[C@H]1c1cccc(F)c1	u	-16.1%	-6.4	-6.1	12.6µM*	4.47µM*
CCOC(=O)N1CCC(Nc2c(OCC)c(=O)c2=O)CC1	22.8%	3.2%	-16.1	13.1	-2.9%	21.3%
CC1CCc2nn(CC(=O)NCCCN3CCCC3=O)cc2C1 (stereo not given)	10.3%	-1.6%	-1.0	8.9	-2.7%	-4.9%
COc1cccc(C2=NOC(C(=O)NCc3ccc(F)cc3)C2)c1 (stereo not given)	11.6µM*	18.4µM*	-1.5	0.0	8.4%	-7.1%
CCOC(=O)c1c(NC(=O)c2cc3nc(-c4ccccc4)cc(C(F)(F)F)n3n2)sc2c1CCC(C)C2 (stereo not given)	23.1µM*	18.4µM*	-3.5	x	x	x
Cc1nn(CC(=O)N(Cc2ccccc2)C2CC2)c(=O)c2ccccc12	x	x	-6.3	x	x	x
Cc1cc(Cl)n2c(nc3ccccc32)c1C#N	0.411µM*	0.461µM*	-1.0	-100.3*	u	3.16µM*
COc1ccccc1OC(C)C(=O)NCC1(N2CCOCC2)CCCCC1 (stereo not given)	23.1µM*	18.4µM*	-7.1	x	x	x
S=c1[nH]ncn1/N=C/c1ccccc1	u	23.1µM*	1.9	19.1	u	u
Cc1cccc(N2C(=O)c3cccc4c(N5CCCCC5)c([N+](=O)[O-])cc(c34)C2=O)c1C	u	u	-1.1	0.0	-11.2%	-12.9%
O=C(/C=C/c1ccco1)OCC(=O)C12CC3CC(CC(C3)C1)C2	x	x	0.8	x	x	x
CCN1CCN(c2ccc(S(=O)(=O)N3CCCCC3)cc2NC(=O)/C=C/c2ccc(OC)c(OC)c2)CC1	u	u	-19.7	-5.5	x	x
CCn1cc(C(=O)O)c(=O)c2cc(F)c(N3CCN(S(=O)(=O)c4ccc5c(c4)OCCO5)CC3)cc21	20.6µM*	u	5.8	34.8	-6.7%	-3.6%
CCOc1ccccc1NC(=O)Cn1c(=O)nc(-c2ccccc2F)c2cc(Cl)ccc21	u	20.6µM*	-18.0	x	x	x
CN(C)c1ccc(CNC(=O)C2CCN(c3nnc(-n4cccc4)s3)CC2)cc1	-24.1%	u	3.2	x	x	x
COc1ccc(NC(=O)C(c2ccccc2)N2CCN(c3ccccn3)CC2)cc1Cl (stereo not given)	23.1µM*	u	4.3	-16.9	-2.0%	31.3%
CNC(=S)NCCc1c[nH]c2ccc(OC)cc12	-4.0%	-0.6%	-3.4	-16.7	-3.2%[10 µM]	-4.2%
Cc1ccccc1S(=O)(=O)Nc1ccccc1SCc1cc(=O)n2cc(Cl)ccc2n1	x	x	0.1	x	x	x
Cc1cc(C2=NNC(=Nc3ccccc3)SC2)c(C)n1CC1CCCO1 (stereo not given)	x	x	-36.3*	x	x	x
CCCCN(CCCC)S(=O)(=O)c1ccc(C(=O)Nc2sc3c(c2C(N)=O)CCN(CC)C3)cc1	u	u	4.6	x	x	x
Cc1cc2c(n1-c1ccc(C(=O)NCCc3ccc(Cl)cc3)cc1)CCCC2	u	25.9µM*	5.6	x	x	x
SMILES	DT40 TDP1 CPT	TDP1 cell noCPT	LDHA block	IL1B secr inh	Gal4-VP16 FLuc	RORgamma inh
COC(=O)c1cnn(-c2ccc(C(=O)Nc3cc(Cl)ccc3C)cc2)c1N	x	x	-0.4	x	x	x
COc1ccc(-c2cc(C(=O)N3CCCC3)c3ccccc3n2)cc1	2.9%	6.2%	-5.4	0.0	-5.7%	-12.2%
CN1CCCN(C(=O)c2cc(-c3cccc4ccccc34)nc3ccccc23)CC1	16.4µM*	20.6µM*	-1.6	-62.6*	-5.5%	-10.2%
COc1ccc(OC)c(-n2c(=S)[nH]c3cc(C(=O)N(C)Cc4ccccc4)ccc3c2=O)c1	1.4%	-4.7%	-5.1	7.8	u	12.6µM*
Cc1ccc2c(C)c(C(=O)NCC(c3cccs3)N3CCOCC3)oc2c1 (stereo not given)	x	x	-6.9	x	x	x
COc1cc(C(=O)Nc2sc3ccccc3c(=O)c2-c2ccccc2)cc(OC)c1OC	x	x	2.3	x	x	x
Cc1cccc(-c2nc(CS(=O)CC(=O)NCCN(Cc3ccccc3)C(C)C)c(C)o2)c1 (stereo not given)	x	x	1.8	x	x	x
O=C(CSC1CCCCC1)c1ccc(OC(F)F)cc1	x	x	1.5	x	x	x
O=CN1CCN(C(C(=O)O)c2cn(CC(=O)O)c3ccc(Br)cc23)CC1 (stereo not given)	x	x	-9.8	x	x	x
CCCCN(CCC#N)c1ccc(/C=C/c2ccnc3ccccc23)cc1	10µM*	10µM*	x	x	x	x
O=c1c2cccc3c2c(nn1CN1CCOCC1)-c1ccccc1-3	u	20.6µM*	-1.4	-13.8	-17.6%	-19.9%
CC(CCc1ccccc1)NC(=O)c1nccnc1N (stereo not given)	x	x	-5.5	x	x	x
COc1ccc(OCc2n(CC(=O)OC3CC(C)CCC3C(C)C)c3ccccc3[n+]2C)cc1 (stereo not given)	3.26µM*	2.31µM*	0.4	-57.5*	u	u
Cc1ccc(-c2nnn(CC(=O)N(c3ccc(F)cc3)C(C(=O)NC(C)(C)C)c3ccco3)n2)o1 (stereo not given)	-3.0%	u	-4.1	20.8	-0.5%	33.3%
C/C(=N\Nc1cc(C)nc(NCc2ccccc2)n1)c1ccncc1	x	x	-0.2	x	x	x
O=C(Nc1ccc(C(=O)N2CCOCC2)cc1)c1cc(-c2ccc(Cl)s2)nc2ccccc12	x	x	-8.1	x	x	x
Cc1ccc(Cn2c(C(C)Nc3nc(-c4ccc(Cl)cc4)cs3)nc3cc(C(=O)NCCCO)ccc32)cc1 (stereo not given)	10.3µM*	8.2µM*	9.0	30.2	x	x
Cc1ccc(S(=O)(=O)N2CCCCC2)cc1NC(=O)CCCOc1ccccc1	u	20.6µM*	2.6	-3.7	x	x
O=C(c1ccco1)N1CCN(C(=S)Nc2ccc(F)c(Cl)c2)CC1	-27.4%	-18.4%	-1.0	-10.4	-0.1%	0.2%
Cc1ccc(-c2nnc(SCC(=O)N3CCc4ccccc43)o2)cc1	6.1%	-3.2%	-2.9	x	x	x
CN(C)S(=O)(=O)N1CCc2ccc(NC(=O)c3ccc(C(F)(F)F)cc3)cc2C1	16.4µM*	23.1µM*	-3.6	u	u	-19.4%[1.91 µM]
